About 83,000 compounds went through this panel and 20% of them were active in at least one assay; those are over-represented in the sample as a whole.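 Results are percent growth after 48 hours of single-concentration exposure. 100 means growth as in untreated cells, lower positive values show inhibition; negative values down to -100 show cell death.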 The source made the active and inactive calls. The calls were made as follows: active = growth percent below 10; inactive = the rest.

This experiment concerns HL-60(TB) leukemia. In words: NCI-60 one-dose screen, 48 h (100 = growth as untreated, 0 = no growth, -100 = all killed). As to conditions: 10 µM unless noted.
Take `COc1ccc(C/C(C)=C(/c2ccc(OCCN(C)C)cc2)c2ccc(OC(=O)NCc3ccccc3)cc2)cc1`: the growth is 45.1% (inactive). The same measure for `CCOC(=O)C1=CSC2=NC3=C(CCC/C3=C\c3ccc(Cl)cc3)C(c3ccc(Cl)cc3)N12` (stereo not given): 79.7% (inactive); for `O=C(/C=C(O)/C=C/c1ccc(SC(F)(F)F)cc1)/C=C/c1ccc(SC(F)(F)F)cc1`: 81.9% (inactive); for `C=C1c2nc3ccccc3n2C=C(c2ccc(Cl)cc2)N1Cc1ccc(OC)cc1`: 53% (inactive). The same measure for `CCOC(=O)c1c2c(c(C)n1Cc1ccc(OC)cc1)-c1nc(N)ncc1CC2`: 68.8% (inactive); for `COc1ccc2cnc(N)c(C#Cc3cc(C(=O)Nc4ccc(CN5CCN(C)CC5)c(C(F)(F)F)c4)cnc3C)c2c1`: 95% (inactive).

With `O=C(O)c1ccccc1C(=O)Nc1ccc(Cl)cc1`, the growth was 55% (inactive). Then `CC(C)c1c(C(=O)c2ccccc2)c(-c2ccccc2)c(-c2ccc(F)cc2)n1CC[C@@H](O)C[C@@H](O)CC(=O)O`, with 74% (inactive); and `COc1cc(NC(=O)CCSc2nc3ccc(Cl)cc3c(=O)n2Cc2ccccc2)cc(OC)c1OC`, with 99.6% (inactive); and `Cc1ccc(C(CN(C)C)C(=O)c2ccccc2)cc1` (stereo not given), with -31.3% (active). Then `COc1cccc(-c2nn(C(C)(C)C)cc2-c2ccnc(NCCCNS(=O)(=O)c3ccc(C)cc3)c2)c1`, with 105% (inactive); and `OCCc1ccc(Cl)cc1`, with 104% (inactive). Consider `COc1ccc(/C=C/C(=O)/C=C(/C=C/c2ccc(OC)c(OC)c2OC)OB(F)F)c(OC)c1OC`, for which the growth is 8.53% (active). For `O=C1COCCN1c1ccc(NCc2cn(C(=O)c3ccc(Cl)cc3)c3ccccc23)cc1`, the growth is 90.6% (inactive). The same measure for `COc1ccc(CCN2C(=O)/C(=C/c3ccc(C4Oc5ccccc5C5CC(c6cccc(OC)c6)=NN54)cc3)SC2=S)cc1` (stereo not given): 99.5% (inactive); for `CC1CCc2cc(F)cc3c(=O)c(C(=O)O)cn1c23` (stereo not given): 107% (inactive); for `CC(=O)C1CCC2C3CC(C)=C4CC(O)CCC4(C)C3CCC12C` (stereo not given): 98.7% (inactive). In the case of `Nc1nc(N)c2c(n1)NC(c1cccc(Nc3ccnc4cc(C(F)(F)F)ccc34)c1)CC(c1ccc(Cl)cc1)=N2` (stereo not given), the growth was 34.3% (inactive).

As to `O=C1OCC2=C1C(c1cccc(Cl)c1)c1cc3c(cc1N2CCO)OCO3` (stereo not given), the growth was -19.3% (active). As for `CC(=O)Nc1ccc2oc(=O)ccc2c1`, the growth was 67.8% (inactive). Regarding `CCO/C=C1\SC(=S)N(c2cccc(C)c2)C1=O`, the growth was 99% (inactive).

`COCCOc1cc2ncnc(N3CCN(S(=O)(=O)c4ccccc4Cl)CC3)c2cc1OCCOC`: the growth is 56% (inactive). With `Cc1ccc(C(=O)c2ccc(CC(=O)N/N=C/c3ccc(O)cc3O)n2C)cc1`, the growth was 4.48% (active). With `CCOC(=O)C/C(=N\Nc1cc(=O)[nH]c2ccc(Cl)cc12)C(=O)OCC`, the growth was 90.6% (inactive). The same measure for `Cc1ccc(NC(=O)c2nc(S(C)=O)oc2-c2ccc(F)cc2)cc1Nc1nccc(-c2cccnc2)n1` (stereo not given): 47.3% (inactive); for `CCCSc1nc(N)nc2nc[nH]c12`: 74.6% (inactive). The same measure for `CC(C)(C#N)c1cc(C(=O)Nc2cc(Nc3ncccc3-c3ncnc4nc[nH]c34)ccc2F)cc(C(F)(F)F)c1`: 35.3% (inactive); for `COc1cc2c(c(OC)c1OC)-c1ccc(N)c(=O)cc1[C@@H](NC(C)=O)CC2`: 3.69% (active); for `O=C(Nc1ccc(Cl)cc1)Nc1ccc(Nc2nncc3ccccc23)cc1`: 18.1% (inactive). As to `NCCCNc1nc2ccc(Cl)cc2c2c(=O)c3cc(F)ccc3sc12`, the growth was 34.9% (inactive). Then `Cc1nc2sc(C(=O)Nc3cccc(Cl)c3C)c(N)c2cc1C(=O)/C=C/c1ccccc1`, with 2.75% (active); and `Cc1ccc(-c2[nH][nH]c(=O)c2-c2nc3ccccc3s2)cc1`, with 101% (inactive). For `CC1=C([Se]CC(OC(=O)CC[Se]c2ccccc2)C(=O)NC(C)(C)C)C(=O)c2ccccc2C1=O` (stereo not given), the growth was -43.2% (active). For the compound `FC(F)(F)c1cn(CC2CNC2)c2ncnc(Cl)c12`, the growth is 73.5% (inactive).

Take `CC(C)(O)c1cccc(F)c1`: the growth is 70.7% (inactive). Then `CC(C)=C1CCC(C)C/C1=N\N=C(N)N` (stereo not given), with 104% (inactive); and `Nc1c(C(=O)Nc2cccc3ccncc23)sc2nc3c(cc12)C(=O)CCC3`, with 14.7% (inactive). Then `Cn1cc(-c2ccc3cc(-c4ccc(CC(=O)Nc5cc(C(C)(C)C)on5)cc4)cnc3c2)cn1`, with -14.3% (active); and `CC(=O)Oc1ccccc1C(=O)N=C1[Se]CCCN1C(=O)c1ccccc1OC(C)=O`, with 12.7% (inactive); and `COc1ccccc1-c1ccc2c(N)c(C(=O)c3ccc4c(c3)OCO4)sc2n1`, with 37% (inactive).

(Values after PubChem BioAssay (NCI).)
